Test results taken from PubChem BioAssay AID1159580 (chemical genetic matrix, 2015).
Several values for one entry are separate records, joined by “and”; a condition that tells them apart may be missing. Identical values can stand only once. Out of some 5,500 compounds screened, about 2,000 (36%) were called active. Inconclusive results (about 18%) are left out. Cut-off read from the data, not from the text of the source: active = normalized growth mostly below about 0.91 (no sharp cut-off); inconclusive = no clear call, values can overlap the other calls; inactive = mostly above about 0.92. The list shows a part of the results.

Assay: chemical genetic growth profiling, strain panel (AID 1159580);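 note: tested at 20 µM; growth read once vehicle control cultures reached saturation at 30 °C; 1 = growth at the plate median or of vehicle wells; lower values mean less growth of the strain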
Details: S. cerevisiae deletion strains, growth OD
[1] = locus YAL040C, strain CLN3, hits give low values
[2] = locus YCL061C, strain MRC1 (second series), hits give low values
[3] = locus YDR363W, strain ESC2, hits give low values
[4] = locus YER002W, strain NOP16, hits give low values
[5] = locus YGR078C, strain PAC10, hits give low values
[6] = locus YGR229C, strain SMI1, hits give low values
[7] = locus YMR263W, strain SAP30, hits give low values
[8] = locus YMR307W, strain GAS1, hits give low values
[9] = locus YNL153C, strain GIM3, hits give low values
[10] = locus YNL175C, strain NOP13, hits give low values
[11] = locus YNL197C, strain WHI3, hits give low values
[12] = locus YNL224C, strain SQS1, hits give low values
[13] = locus YOR083W, strain WHI5 (second series), hits give low values
[14] = locus YPL241C, strain CIN2, hits give low values
[15] = locus YJR075W, strain HOC1, hits give low values
[16] = locus YNL322C, strain KRE1, hits give low values

Measured: normalized growth

CN1C2CCC1CC(OC(c1ccccc1)c1ccc(Cl)cc1)C2 (centres undefined)
inactive: [1] 1.01 | [2] 1 | locus YDR150W, strain NUM1, hits give low values 0.997 | [3] 0.958 | [4] 1.04 | [5] 1.02 | [7] 0.997 | [8] 0.994 | [9] 0.987 | [10] 1.04 | [11] 1.03 | [12] 1.05 | [13] 1.01 | [14] 0.993
active: [6] 0.844

CN1C2CCC1CC(OC(=O)c1cc(Cl)cc(Cl)c1)C2 (centres undefined)
inactive: [1] 1 | [2] 1 | [3] 0.99 | [4] 0.997 | [5] 1.01 | [15] 0.997 | [7] 0.999 | [8] 1 | [10] 1.01 | [11] 1.01 | [12] 1.03 | [16] 0.996 | [13] 1.01 | [14] 1

CN1C2CCC1CC(OC(=O)c1c[nH]c3ccccc13)C2 (centres undefined)
inactive: [1] 0.995 | [2] 1 | [3] 1.01 | [4] 0.994 | [5] 1.02 | [15] 1 | [7] 1 | [8] 1.01 | locus YNL128W, strain TEP1, hits give low values 0.995 | [9] 1.01 | [10] 1 | [11] 1.02 | [12] 0.985 | [16] 1.03 | [13] 1.01 | locus YPL055C, strain LGE1, hits give low values 1.02

CN1C2C[C@H](OC(=O)[C@H](CO)c3ccccc3)C[C@H]1[C@@H](O)C2
inactive: locus YAL021C, strain ccr4, hits give low values 0.979 | locus YAL026C, strain drs2, hits give low values 1.04 | locus YAL030W, strain snc1, hits give low values 1.02 | locus YBL061C, strain skt5, hits give low values 1.03 | locus YBR009C, strain hhf1, hits give low values 1.01 | locus YBR021W, strain FUR4, hits give low values 0.995 | locus YBR023C, strain chs3, hits give low values 1.02 | locus YBR171W, strain sec66, hits give low values 1.01 | locus YBR229C, strain ROT2, hits give low values 1.01 | locus YBR231C, strain swc5, hits give low values 1.02 | locus YBR279W, strain paf1, hits give low values 1.02 | locus YCL011C, strain gbp2, hits give low values 1.01 | locus YCL016C, strain dcc1, hits give low values 0.998 | locus YCL029C, strain bik1, hits give low values 0.997 | locus YCL069W, strain vba3, hits give low values 1.01 | locus YCR088W, strain abp1, hits give low values 1.01 | locus YDL005C, strain med2, hits give low values 1.03 | locus YDL035C, strain GPR1, hits give low values 1.02 | locus YDL040C, strain nat1, hits give low values 1.02 | locus YDL074C, strain BRE1, hits give low values 1.01 | locus YDL101C, strain DUN1, hits give low values 1.01 | locus YDL134C, strain PPH21, hits give low values 1.01 | locus YDL185W, strain tfp1, hits give low values 0.992 | locus YDL192W, strain arf1, hits give low values 0.995 | locus YDR001C, strain nth1, hits give low values 1.02 | locus YDR069C, strain doa4, hits give low values 1.03 | locus YDR101C, strain arx1, hits give low values 1 | locus YDR137W, strain rgp1, hits give low values 1.03 | locus YDR159W, strain sac3, hits give low values 1.05 | locus YDR162C, strain NBP2, hits give low values 1.02 | locus YDR195W, strain ref2 1.01 | locus YDR297W, strain sur2, hits give low values 1.02 | locus YDR318W, strain mcm21, hits give low values 1 | locus YDR334W, strain swr1, hits give low values 1.01 | locus YDR335W, strain msn5, hits give low values 1.02 | locus YDR388W, hits give low values 1 | locus YDR392W, strain spt3, hits give low values 0.911 | locus YDR502C, strain sam2, hits give low values 1.01 | locus YEL003W, strain gim4, hits give low values 1.03 | locus YEL037C, strain rad23, hits give low values 1.01 | locus YEL061C, strain CIN8 (second series), hits give low values 1.02 | locus YEL061C, strain CIN8, hits give low values 1.01 | locus YER015W, strain faa2, hits give low values 1.01 | locus YER016W, strain bim1, hits give low values 1.03 | locus YER110C, hits give low values 1 | locus YER111C, strain swi4, hits give low values 1.02 | locus YER155C, strain BEM2 (second series), hits give low values 1.02 | locus YER155C, strain BEM2, hits give low values 1.01 | locus YER167W, strain BCK2, hits give low values 1 | locus YFR010W, strain ubp6, hits give low values 1.04 | locus YGL078C, strain dbp3, hits give low values 0.999 | locus YGL086W, strain mad1, hits give low values 0.993 | locus YGL167C, strain pmr1, hits give low values 1.02 | locus YGL173C, strain kem1, hits give low values 1.03 | locus YGL227W, strain vid30, hits give low values 1.02 | locus YGL240W, strain doc1, hits give low values 1.02 | locus YGL248W, strain PDE1, hits give low values 1.01 | locus YGL253W, strain hxk2, hits give low values 1.04 | [5] 1.01 | locus YGR135W, strain pre9, hits give low values 1 | [6] 1.02 | locus YGR252W, strain gcn5, hits give low values 0.955 | locus YHR013C, strain ard1, hits give low values 1.01 | locus YHR027C, strain rpn1, hits give low values 1.01 | locus YHR030C, strain SLT2, hits give low values 1.01 | locus YHR079C, strain IRE1 (second series), hits give low values 1 | locus YHR079C, strain IRE1, hits give low values 0.992 | locus YHR094C, strain hxt1, hits give low values 0.992 | locus YHR129C, strain ARP1, hits give low values 1.01 | locus YHR142W, strain chs7, hits give low values 1.03 | locus YHR200W, strain rpn10, hits give low values 1 | locus YIL066C, strain RNR3, hits give low values 1.02 | locus YIL073C, strain SPO22, hits give low values 1.01 | locus YIL125W, strain kgd1, hits give low values 0.991 | locus YIR030C, strain dcg1, hits give low values 0.99 | locus YJL092W, strain hpr5, hits give low values 1.02 | locus YJL095W, strain BCK1 (second series), hits give low values 1.01 | locus YJL095W, strain BCK1, hits give low values 1.02 and 1 | locus YJL115W, strain asf1, hits give low values 1.01 | locus YJL129C, strain trk1, hits give low values 1.02 | locus YJL134W, strain LCB3, hits give low values 1.01 | locus YJL154C, strain vps35, hits give low values 1.02 | locus YJL164C, strain tpk1, hits give low values 0.996 | locus YJL166W, strain qcr8, hits give low values 1.03 | locus YJL168C, strain set2, hits give low values 1 | locus YJL187C, strain SWE1 (second series), hits give low values 1.01 | locus YJR043C, strain POL32, hits give low values 1.03 | locus YJR066W, strain TOR1, hits give low values 0.96 | [15] 1.01 | locus YKL009W, strain mrt4, hits give low values 1.01 | locus YKL068W, hits give low values 0.987 | locus YKL085W, strain MDH1 (second series), hits give low values 1.01 | locus YKL085W, strain MDH1, hits give low values 1.01 | locus YKL160W, strain elf1, hits give low values 1 | locus YKL190W, strain CNB1, hits give low values 1.01 | locus YKR001C, strain vps1, hits give low values 0.981 | locus YKR026C, strain gcn3, hits give low values 1.01 | locus YKR091W, strain srl3, hits give low values 1.02 | locus YLL001W, strain dnm1, hits give low values 1.02 | locus YLL026W, hits give low values 1.02 | locus YLL041C, strain sdh2, hits give low values 1.02 | locus YLR027C, strain aat2, hits give low values 1.03 | locus YLR039C, strain RIC1, hits give low values 1.03 | locus YLR058C, strain SHM2, hits give low values 1.01 | locus YLR102C, strain apc9, hits give low values 0.997 | locus YLR113W, strain HOG1, hits give low values 0.978 | locus YLR221C, strain rsa3, hits give low values 1.02 | locus YLR258W, strain gsy2, hits give low values 1.02 | locus YLR262C, strain YPT6 (second series), hits give low values 1.03 | locus YLR262C, strain YPT6, hits give low values 1.05 | locus YLR268W, strain sec22, hits give low values 0.995 | locus YLR320W, strain mms22, hits give low values 1.04 | locus YLR330W, strain CHS5, hits give low values 1.01 | locus YLR342W, strain FKS1 (second series), hits give low values 1.02 | locus YLR342W, strain FKS1, hits give low values 1.02 | locus YLR357W, strain rsc2, hits give low values 1 | locus YLR370C, strain arc18, hits give low values 1.01 | locus YLR371W, strain rom2, hits give low values 0.989 | locus YLR384C, strain iki3, hits give low values 1.02 | locus YLR418C, strain cdc73, hits give low values 0.991 | locus YML016C, strain PPZ1, hits give low values 1.01 | locus YML032C, strain rad52, hits give low values 0.99 | locus YML120C, strain ndi1, hits give low values 1 | locus YML124C, strain tub3, hits give low values 1 | locus YMR058W, strain fet3, hits give low values 1.03 | locus YMR078C, strain ctf18, hits give low values 0.999 | locus YMR125W, strain sto1, hits give low values 0.983 | locus YMR129W, hits give low values 1.02 | locus YMR205C, strain PFK2, hits give low values 1.04 | locus YMR223W, strain ubp8, hits give low values 1.02 | locus YMR231W, strain pep5, hits give low values 1.01 | [7] 1.01 | [8] 0.97 | locus YNL067W, strain RPL9B, hits give low values 1.01 | locus YNL071W, strain lat1, hits give low values 1.02 | locus YNL183C, strain NPR1, hits give low values 0.96 | locus YNL209W, strain ssb2, hits give low values 1.04 | locus YNL233W, strain BNI4, hits give low values 0.992 | locus YNL248C, strain rpa49, hits give low values 0.941 | locus YNL250W, strain rad50, hits give low values 1 | locus YNL271C, strain bni1, hits give low values 0.99 | locus YNL298W, strain CLA4, hits give low values 1.02 | locus YNL307C, strain MCK1, hits give low values 0.995 | locus YNL322C, strain KRE1 (second series), hits give low values 1.01 | locus YNR049C, strain mso1, hits give low values 1.01 | locus YNR052C, strain pop2, hits give low values 0.992 | locus YOL006C, strain TOP1, hits give low values 0.998 | locus YOL012C, strain htz1 0.77 | locus YOL147C, strain pex11, hits give low values 1 | locus YOR001W, strain rrp6, hits give low values 1.04 | locus YOR061W, strain CKA2, hits give low values 1.01 | locus YOR069W, strain VPS5, hits give low values 1.01 | locus YOR070C, strain gyp1, hits give low values 1.03 | locus YOR080W, strain dia2, hits give low values 1.02 | locus YOR083W, strain WHI5, hits give low values 1.01 | locus YOR106W, strain vam3, hits give low values 0.994 | locus YOR136W, strain idh2, hits give low values 0.992 | locus YOR144C, strain elg1, hits give low values 0.997 | locus YOR184W, strain ser1, hits give low values 1.02 | locus YOR231W, strain MKK1, hits give low values 0.99 | locus YOR265W, strain rbl2, hits give low values 1.01 | locus YOR270C, strain vph1, hits give low values 1.07 | locus YOR290C, strain snf2, hits give low values 0.969 | locus YOR316C, strain cot1, hits give low values 1 | locus YPL051W, strain arl3, hits give low values 1 | locus YPL078C, strain atp4, hits give low values 0.984 | locus YPL106C, strain sse1, hits give low values 1.01 | locus YPL240C, strain hsp82, hits give low values 1.02 | locus YPL256C, strain CLN2, hits give low values 1 | locus YPR119W, strain clb2, hits give low values 1 | locus YPR141C, strain kar3, hits give low values 0.995 | locus YPR163C, strain tif3, hits give low values 1.02 | locus YPR167C, strain met16, hits give low values 1 | strain wtn01, hits give low values 0.986
